Assay outcomes: PubChem BioAssay, National Center for Advancing Translational Sciences (NCATS)
The list is not random: actives were taken first. Their share in the collection is about 2.2%.
IDH1 R132H inh: inhibitors of human mutant IDH1 R132H | actives 0.093% (n = 390,000) | IDH1-R132H enzyme, NADPH consumption, diaphorase/resazurin fluorescence | Potency, µM (series often up to 76.6 µM), without a hit: at the highest dose activity change, negative = inhibition, most hits filed as inhibitors; note: potency is the fitted concentration of half-maximal effect; % is set by controls: 0 for no effect and ±100 for the full control effect; nearly all actives have a fitted effect of over 65% in size
Target sequence (O75874 whole entry R132H, stated change not applied): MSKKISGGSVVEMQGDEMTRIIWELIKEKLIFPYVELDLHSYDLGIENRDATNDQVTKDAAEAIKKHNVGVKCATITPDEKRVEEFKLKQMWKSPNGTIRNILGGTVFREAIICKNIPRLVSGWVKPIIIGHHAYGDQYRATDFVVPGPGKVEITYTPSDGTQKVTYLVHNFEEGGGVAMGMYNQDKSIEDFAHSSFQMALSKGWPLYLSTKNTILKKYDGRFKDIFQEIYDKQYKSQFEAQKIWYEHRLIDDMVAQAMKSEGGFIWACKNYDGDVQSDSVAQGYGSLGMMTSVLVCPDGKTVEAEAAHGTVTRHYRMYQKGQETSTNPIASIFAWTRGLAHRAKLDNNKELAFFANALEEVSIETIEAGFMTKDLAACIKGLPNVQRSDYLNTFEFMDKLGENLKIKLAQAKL
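IDH1-R132H (0.5 ug/mL dispensed) in pH 7.5 Tris buffer was preincubated 30 min with compound, then given a substrate mix of 0.016 mM NADPH and 2 mM alpha-KG for 80 min at room temperature; remaining NADPH was read by diaphorase/resazurin fluorescence.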
ATXN2 expr inh: reduces ATXN2 reporter expression in HEK-293 cells | Potency, µM (highest dose often 57 µM), for the others: top-dose activity change, negative = inhibition, usual class: inhibitors | HEK-293 ATXN2-luciferase reporter, luminescence, 24 h | actives 0.72% (n = 360,000); note: potency is the fitted concentration of half-maximal effect; % is set by controls: 0 for no effect and ±100 for the full control effect; nearly all actives have a fitted effect of over 55% in size
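qHTS (up to 57 uM final) was run with 24 h compound exposure of reporter cells at 37 °C. Each well was multiplexed: SteadyGlo luminescence measured ATXN2-luciferase expression after a fluorogenic Gly-Phe-AFC viability readout (25 uM final).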
ATXN viability: viability counter-screen for ATXN expression inhibitors. S2 cells (HEK-293 line with an ATXN2-luciferase reporter) viability, CellTiter-Fluor protease fluorescence, 24 h. Potency, µM (series often up to 56.7 µM), actives largely listed as cytotoxic. actives 0.49% (n = 400,000); note: potency is the fitted concentration of half-maximal effect; nearly all actives have a fitted effect of over 40% in size
LDHA inh: inhibitors of human lactate dehydrogenase A; actives 0.15% (n = 480,000); activity change, % (values are at about 110 or 230 µM); purified LDHA, NADH/diaphorase-resazurin fluorescence; hits give low values; in the data active = activity change below about -30%; inconclusive = mostly about -25% to -30%;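 note: plate controls were DMSO wells for no effect and wells without enzyme for full effect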
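Resorufin fluorescence (ex540/em590), read at 0 and 20 min after diaphorase/resazurin addition, reports the NADH left after a 5 min room-temperature reaction of 2 nM human LDH5 with 0.06 mM NADH and 0.2 mM pyruvate.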
HepG2 viability: kills HepG2 cells in TGF-b inhibitor counter-screen; Potency, µM (titrated, usually from 46.1 µM), for inactives: at the top dose activity change, negative = cytotoxicity, most hits filed as cytotoxic; HepG2 CAGA-GFP viability, ATP luminescence, 18 h; actives 0.76% (n = 410,000); note: potency is the fitted concentration of half-maximal effect
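CellTiter-Glo luminescence gave cytotoxicity after 18 hours at 37 degrees C. The cells were HepG2 CAGA-GFP in 1% FBS DMEM, stimulated with 500 pg/mL TGF-beta after compound addition. %Activity was normalised to no-cell wells (complete cell-killing) and DMSO (no toxicity), and curves were fitted and classified.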
TGFb SMAD3 inh: blocks TGF-b signaling. HepG2 CAGA-GFP TGF-b/SMAD3 reporter, GFP fluorescence, 18 h; TGF-beta stimulated, 500 pg/mL final. Potency, µM (doses to about 46.1 µM), for the others: top-dose activity, negative = inhibition, usual class: inhibitors. actives 1.2% (n = 410,000). AID 588855; note: potency is the fitted concentration of half-maximal effect; % is set by controls: 0 for no effect and ±100 for the full control effect; nearly all actives have a fitted effect of over 65% in size
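Read-out: total well GFP (ex488/em500-530) summed from mean per-cell fluorescence. Cells: HEPG2 CAGA-GFP, 1% FBS DMEM, 18 h at 37 degrees C with 500 pg/mL final TGF-beta. Unstimulated wells served as the full-inhibition control; stimulated DMSO wells = 0%.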
* marks the source's active call; other numbers are inactive results. Unless noted, calls come from the whole dose curve; as a rule, active = well fitted curve in the direction sought with a large enough effect; inconclusive = small, poorly fitted or top-dose-only effect, or another doubt; inactive = no such curve, though single readings can be large; an effect the other way counts as inactive or inconclusive.

What do the screens show for `C=CCc1cccc(/C=N/NC(=O)c2ccc3nc[nH]c3c2)c1O`?
IDH1 R132H inh: -4.4%; ATXN2 expr inh: 10µM*; ATXN viability: inactive; LDHA inh: 1.1; HepG2 viability: 3.7%; TGFb SMAD3 inh: -4.7%

How did C/C=C(/C)C(=O)OC1c2c(ccc3ccc(=O)oc23)OC(C)(C)C1OC(=O)/C(C)=C\C (centres undefined) do in these assays?
IDH1 R132H inh: 2.5%; ATXN2 expr inh: inconclusive; ATXN viability: inconclusive; LDHA inh: 3.7; HepG2 viability: -28.8%; TGFb SMAD3 inh: 11.2µM*

How did Cc1ccc(C(=O)NCC(=O)OC(C)C(=O)Nc2ccccc2[N+](=O)[O-])s1 (centres undefined) do in these assays?
IDH1 R132H inh: -2.2%; ATXN2 expr inh: 3.2%; ATXN viability: inactive; LDHA inh: -1.5; HepG2 viability: 2.5%; TGFb SMAD3 inh: -4.2%

How did O=C(NNC(=S)Nc1cccc(C(F)(F)F)c1)c1cccc(Cl)c1 do in these assays?
IDH1 R132H inh: 2.8%; ATXN2 expr inh: inconclusive; ATXN viability: inconclusive; LDHA inh: -6.9; HepG2 viability: -67.1%; TGFb SMAD3 inh: inconclusive

Results for Cc1ccc(SCc2cc(=O)[nH]c(Nc3nc(C)c4cccc(Cl)c4n3)n2)cc1 ?
LDHA inh: 6.1

What do the screens show for `OC(COc1ccccc1)CN1CCN(C(c2ccccc2)c2ccccc2)CC1` (centres undefined)?
IDH1 R132H inh: 4.5%; ATXN2 expr inh: -26.2%; ATXN viability: inactive; LDHA inh: -0.8; HepG2 viability: -53.3%; TGFb SMAD3 inh: 14.1µM*

What do the screens show for `COc1ccc(CCNC(=O)c2ccc3c(c2)ncn3-c2ccc(C)cc2C)cc1OC`?
IDH1 R132H inh: 0.0%; ATXN2 expr inh: inconclusive; ATXN viability: inconclusive; LDHA inh: 7.2; HepG2 viability: -37.5%; TGFb SMAD3 inh: inconclusive

What do the screens show for `O=C(Nc1ccc(F)c(Cl)c1)C1CCCC1`?
IDH1 R132H inh: 12.8%; ATXN2 expr inh: -27.4%; ATXN viability: inactive; LDHA inh: 5.6; HepG2 viability: 10µM*; TGFb SMAD3 inh: 0.0%

Results for Cn1c(=O)c2c(nc(NCCOCCO)n2Cc2ccccc2Br)n(C)c1=O ?
LDHA inh: -1.8

What do the screens show for `Cc1ccc(-c2nc(CS(=O)(=O)CC(=O)NC(C)CCc3ccccc3)c(C)o2)cc1` (centres undefined)?
IDH1 R132H inh: -9.1%; LDHA inh: 0.2; HepG2 viability: -61.5%; TGFb SMAD3 inh: 11.2µM*

Results for O=C(N/N=C/c1cccc([N+](=O)[O-])c1)c1cccc2cc[nH]c12 ?
IDH1 R132H inh: 4.0%; ATXN2 expr inh: -15.1%; ATXN viability: inactive; LDHA inh: -13.9; HepG2 viability: -30.0%; TGFb SMAD3 inh: 9.2%

What do the screens show for `COc1cc(NC(=O)c2ccccn2)cc(OC)c1OC`?
IDH1 R132H inh: 12.7%; ATXN viability: inactive; LDHA inh: 2.5; HepG2 viability: 6.0%; TGFb SMAD3 inh: 4.9%

What do the screens show for `CCCCCCCCN1[C@@H](CC(=O)O)c2cc(C(F)(F)F)ccc2S1(=O)=O`?
IDH1 R132H inh: 26.5%; ATXN2 expr inh: -11.8%; ATXN viability: inactive; LDHA inh: -2.6; HepG2 viability: -39.0%; TGFb SMAD3 inh: 11.2µM*

How did COc1ccc(CN2C(=O)C(CC(=O)NCCCCc3ccccc3)CC(C(=O)N(C(C)C)C(C)C)=C2C)cc1 (centres undefined) do in these assays?
IDH1 R132H inh: 7.7%; ATXN2 expr inh: inconclusive; ATXN viability: inconclusive; LDHA inh: 4.5; HepG2 viability: -15.3%; TGFb SMAD3 inh: inconclusive

How did CC(=O)c1cc(-c2ccccc2)n(CC(=O)NC(C)(C)C)c1C do in these assays?
IDH1 R132H inh: 0.8%; ATXN viability: inactive; LDHA inh: -1.8; HepG2 viability: -6.5%; TGFb SMAD3 inh: -15.1%

Results for O=C(Nc1ccc(S(=O)(=O)Nc2ccccc2)cc1)C1COc2ccccc2O1 (centres undefined) ?
IDH1 R132H inh: 0.6%; ATXN2 expr inh: -24.5%; ATXN viability: inactive; LDHA inh: -1.2; HepG2 viability: -26.2%; TGFb SMAD3 inh: 12.6µM*

What do the screens show for `c1cc2nc(C34CC5CC(CC(C5)C3)C4)[nH]c2cn1`?
IDH1 R132H inh: -2.9%; ATXN2 expr inh: 9.2%; ATXN viability: inactive; LDHA inh: -32.6*; HepG2 viability: -0.1%; TGFb SMAD3 inh: -0.4%

What do the screens show for `Cc1nc2c(C(=O)NCc3ccco3)cnn2c(C)c1Cc1ccc(F)cc1Cl`?
IDH1 R132H inh: -5.4%; ATXN2 expr inh: -24.6%; ATXN viability: inactive; LDHA inh: -1.1; HepG2 viability: -11.9%; TGFb SMAD3 inh: -4.9%

What do the screens show for `CCCCCCCCc1ccc(CCC(N)(CO)CO)cc1`?
ATXN2 expr inh: 30.6µM*

What do the screens show for `O=C1CC(c2nc3ccccc3n2CCCOc2ccccc2)CN1c1ccc(F)cc1` (centres undefined)?
IDH1 R132H inh: -14.9%; ATXN2 expr inh: -28.7%; ATXN viability: 25.1µM*; LDHA inh: -2.2; HepG2 viability: -20.6%; TGFb SMAD3 inh: -26.6%

Results for Cc1ccc(/C=N/c2sc3c(c2C(N)=O)CCCC3)o1 ?
IDH1 R132H inh: 2.7%; ATXN2 expr inh: -11.5%; ATXN viability: inconclusive; LDHA inh: 2.0; HepG2 viability: -17.4%; TGFb SMAD3 inh: -25.3%

Results for CC1=C(C(=O)N(C(C)C)C(C)C)CC(CC(=O)NCc2ccco2)C(=O)N1Cc1ccc(C(C)(C)C)cc1 (centres undefined) ?
ATXN2 expr inh: inconclusive; ATXN viability: inconclusive; LDHA inh: 6.7; HepG2 viability: -31.8%; TGFb SMAD3 inh: 17.8µM*

How did Cc1ccc(CSc2nc3c(c(N(C)C)n2)CCCC3)cc1 do in these assays?
IDH1 R132H inh: 5.1%; ATXN2 expr inh: -19.2%; ATXN viability: inactive; LDHA inh: 3.4; HepG2 viability: -5.6%; TGFb SMAD3 inh: inconclusive

How did Cc1cccc(N=C2NN=C(c3ccc4c(c3)OCCO4)CS2)c1 do in these assays?
IDH1 R132H inh: -15.6%; ATXN2 expr inh: 15.3%; ATXN viability: inactive; LDHA inh: -5.2; HepG2 viability: -25.1%; TGFb SMAD3 inh: -1.4%

Results for Cc1cccc(C(=O)Nc2cccc(C(=O)N(C)C)c2)c1 ?
LDHA inh: 0.4
